Among all 2,300 compounds or so, about 900 (39%) were called active.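 How the source made its calls: active means mean duplicate percent inhibition, scaled so buffer wells are 0 and the reference blocker 100, over three buffer SD above buffer mean; inactive means the rest.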 Only a sample is shown.
These compounds were tested against Anoctamin-1 (Mus musculus) (UniProt Q8BHY3) (assay: blockers of mouse ANO1 channel, retest – cell-based, re-confirmation, confirmation (AID 652189)). Conditions: HEK293 TMEM16A/YFP-H148Q, iodide quench fluorescence, at 10 µM, ionomycin added to raise cell calcium; hits give high values.
Sequence of Anoctamin-1 (Mus musculus) (Q8BHY3 whole entry, looked up): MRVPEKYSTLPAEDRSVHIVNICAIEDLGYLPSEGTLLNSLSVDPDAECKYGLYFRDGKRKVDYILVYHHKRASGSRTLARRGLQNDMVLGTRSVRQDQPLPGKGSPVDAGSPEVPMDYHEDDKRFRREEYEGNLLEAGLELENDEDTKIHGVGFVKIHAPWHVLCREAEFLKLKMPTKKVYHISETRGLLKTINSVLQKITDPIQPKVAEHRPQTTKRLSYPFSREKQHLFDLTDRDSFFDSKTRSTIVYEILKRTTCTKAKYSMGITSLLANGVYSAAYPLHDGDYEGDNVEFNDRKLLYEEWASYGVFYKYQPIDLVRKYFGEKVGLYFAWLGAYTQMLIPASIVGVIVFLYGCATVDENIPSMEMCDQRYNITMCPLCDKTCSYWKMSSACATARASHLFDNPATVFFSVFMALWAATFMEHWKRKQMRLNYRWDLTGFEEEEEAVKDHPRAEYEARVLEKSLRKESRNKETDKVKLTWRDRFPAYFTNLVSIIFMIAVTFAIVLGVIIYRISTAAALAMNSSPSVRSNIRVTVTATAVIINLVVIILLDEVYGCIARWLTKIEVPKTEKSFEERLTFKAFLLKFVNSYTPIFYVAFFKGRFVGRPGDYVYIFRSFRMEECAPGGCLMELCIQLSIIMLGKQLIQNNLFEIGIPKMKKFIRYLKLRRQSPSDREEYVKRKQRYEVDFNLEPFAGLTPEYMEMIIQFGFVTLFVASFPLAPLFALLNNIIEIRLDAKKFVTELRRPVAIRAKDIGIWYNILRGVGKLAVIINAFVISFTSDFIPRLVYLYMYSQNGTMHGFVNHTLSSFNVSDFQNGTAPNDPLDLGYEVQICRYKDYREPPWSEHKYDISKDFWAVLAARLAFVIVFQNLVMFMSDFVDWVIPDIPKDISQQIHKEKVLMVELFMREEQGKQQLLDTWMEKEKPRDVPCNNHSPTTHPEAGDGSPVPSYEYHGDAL

Structure (SMILES)	inhibition
CCOc1cccc(=NC2CCCCC2)c2c(C)[nH]c(C)c12	inactive
CCCCCn1c(=O)c(C(=O)NCc2ccccn2)c(O)c2ccccc21	23% (active)
CCN(CC)C(=O)c1ccc(NC(=O)c2cc(-n3cnnc3)ccc2Cl)cc1	inactive
